In the library only some 3.9% were active in any assay of this set; here they are far more common.
Anthrax LF inh2: blocks Bacillus anthracis lethal factor protease | P15917 | multiplex microsphere protease cleavage assay, LF | inhibition, % at 10 µM | 360,000 compounds, 0.12% hits | AID 588501; further: plate controls were buffer without enzyme for full effect and enzyme alone for no effect
BoNT-A LC inh2: blocks Botulinum neurotoxin A light chain protease. inhibition, % at 10 µM. 360,000 compounds, 0.17% hits. multiplex microsphere protease substrate cleavage, flow cytometry; further: plate controls were buffer without enzyme for full effect and enzyme alone for no effect
3CLpro inhibitor: SARS-CoV 3CLpro protease inhibition; P0C6X7; recombinant SARS-CoV 3CLpro, quenched FRET peptide cleavage; inhibition, % at 6 µM; 290,000 compounds, 0.14% hits; AID 1706; in the data active means inhibition above about 12%
Autofluor counter: counter-screen for toxin protease inhibitors: compound fluorescence; fluorescence intensity (test concentration not listed); compound autofluorescence counterscreen, microsphere flow cytometry; stronger effect = higher value; 360,000 compounds, 3.1% hits; in the data active means fluorescence intensity above about 16000; inconclusive means no clear call, values can overlap the other calls
BoNT-F LC inh: blocks Botulinum neurotoxin F light chain protease. inhibition, % at 10 µM. 360,000 compounds, 0.22% hits. AID 588497. Multiplex microsphere protease cleavage assay, flow cytometry; in the data active means inhibition above about 35%, passing the limit was not always enough; inconclusive means no clear call, values can overlap the other calls; further: plate controls were buffer without enzyme for full effect and enzyme alone for no effect
DUSP3 inh: blocks human VHR1 dual specificity phosphatase; recombinant VHR phosphatase, pNPP absorbance; inhibition, % at 13.3 µM; 290,000 compounds, 0.52% hits; in the data active means inhibition above about 50%
* marks the source's active call; other numbers are inactive results. Unless noted, no stated cut-off is given here; in the data, active means inhibition above about 30%; inconclusive means no clear call, values can overlap the other calls; inactive means below that.

Screening COCCNS(=O)(=O)c1ccc2c(c1)C(=O)c1cc(S(=O)(=O)NCCOC)ccc1-2 returned Anthrax LF inh2 -3.1, BoNT-A LC inh2 0.9, 3CLpro inhibitor 3.9, Autofluor counter 16158*, BoNT-F LC inh 1.3 and DUSP3 inh 10.4.
COC(=O)CCCC(=O)N1CCC(CCC(=O)NCc2ccc(F)cc2)CC1 was read as Anthrax LF inh2 -3.5, BoNT-A LC inh2 2.6, 3CLpro inhibitor 0.3, Autofluor counter 3803, BoNT-F LC inh 21.5 and DUSP3 inh 3.6.
For Cc1ccc2cc(C(c3nnnn3Cc3ccccc3)N3CCc4ccccc43)c(=O)[nH]c2c1C (stereo not drawn) the results were Anthrax LF inh2 -0.8, BoNT-A LC inh2 0.7, 3CLpro inhibitor -3.5, Autofluor counter 20150*, BoNT-F LC inh 2.3 and DUSP3 inh -19.1.
Screening O=C(c1ccco1)N1CCN(C(=O)c2ccc(Br)o2)CC1 returned Anthrax LF inh2 -9.1, BoNT-A LC inh2 -0.1, Autofluor counter 3679 and BoNT-F LC inh -4.6.
For Cc1ccc(S(=O)(=O)NCCCCCC(=O)N(C)C)cc1 the results were Anthrax LF inh2 -2.6, BoNT-A LC inh2 1.1, 3CLpro inhibitor -4.6, Autofluor counter 19200*, BoNT-F LC inh 1.9 and DUSP3 inh -12.4.
For Cc1ccc(S(=O)(=O)Nc2cc3c(cc2N2CCOCC2)n(C)c(=O)c(=O)n3C)cc1 the results were Anthrax LF inh2 5.4, BoNT-A LC inh2 -0.7, 3CLpro inhibitor -3.7, Autofluor counter 5497, BoNT-F LC inh -1.6 and DUSP3 inh -31.1.
`Cc1cccc(OCC(=O)NCCNC(=O)c2ccncc2)c1` gave Anthrax LF inh2 -0.6, BoNT-A LC inh2 0.4, 3CLpro inhibitor -4.3, Autofluor counter 5797, BoNT-F LC inh -1.8 and DUSP3 inh 59.7*.
`CCOC(=O)[C@]12CCC=C1N(Cc1ccc3c(c1)OCO3)C(=O)[C@H](CC(=O)N1CCC(c3ccccc3)CC1)C2` gave Anthrax LF inh2 -1.6, BoNT-A LC inh2 0.4, Autofluor counter 5507 and BoNT-F LC inh -0.7.
`Nc1nnnn1/N=C/c1ccccc1OCc1ccc(Cl)cc1Cl` gave Anthrax LF inh2 -0.4, BoNT-A LC inh2 3.2, 3CLpro inhibitor -2.6, Autofluor counter 22215*, BoNT-F LC inh 2.0 and DUSP3 inh 16.5.
For CC1(C)CC(=O)C(C=NCC2CCCO2)=C(O)C1 (stereo not drawn) the results were Anthrax LF inh2 -2.4, BoNT-A LC inh2 -2.8, 3CLpro inhibitor -3.7, Autofluor counter 25274*, BoNT-F LC inh -4.8 and DUSP3 inh -4.0.
For Cc1[nH]c2ccc(C(=O)NCCCN3CCCCC3)cc2c1C the results were Anthrax LF inh2 1.8, BoNT-A LC inh2 1.5, 3CLpro inhibitor -0.7, Autofluor counter 6226, BoNT-F LC inh -3.9 and DUSP3 inh 56.7*.
Screening O=C(NCc1ccccn1)c1cccs1 returned Anthrax LF inh2 -0.6, BoNT-A LC inh2 inconclusive, 3CLpro inhibitor -3.3, Autofluor counter 17079*, BoNT-F LC inh -3.9 and DUSP3 inh -5.1.
Screening Cc1ccccc1Nc1nnc(SCC(=O)NC2CCCc3ccccc32)s1 (stereo not drawn) returned Anthrax LF inh2 0.9, BoNT-A LC inh2 -0.1, 3CLpro inhibitor 1.1, Autofluor counter 10766, BoNT-F LC inh -2.7 and DUSP3 inh 26.2.
`CN1CCN(C(=O)c2ccc3ccccc3c2)CC1` gave Anthrax LF inh2 1.3, BoNT-A LC inh2 -0.4, 3CLpro inhibitor -5.2, Autofluor counter 23924*, BoNT-F LC inh 2.9 and DUSP3 inh 18.8.
For O=c1ccccn1CCOc1ccccc1Cl the results were Anthrax LF inh2 -0.9, BoNT-A LC inh2 -0.3, 3CLpro inhibitor 0.8, Autofluor counter 2016, BoNT-F LC inh -1.7 and DUSP3 inh -9.9.
Screening COc1cccc(N2C(=O)CC(N3CCC(C(N)=O)(N4CCCCC4)CC3)C2=O)c1 (stereo not drawn) returned Anthrax LF inh2 -2.9, BoNT-A LC inh2 -7.6, 3CLpro inhibitor -0.1, Autofluor counter 26152*, BoNT-F LC inh -10.3 and DUSP3 inh -0.3.
C#CCN(C[C@H]1[C@H](OC(=O)NCc2ccccc2F)[C@H](OC(=O)NCc2ccccc2F)C[C@H]2C(=O)N(c3ccccc3)C(=O)[C@@H]12)S(=O)(=O)c1ccc(C)cc1 was read as Anthrax LF inh2 1.2, BoNT-A LC inh2 -0.3, Autofluor counter 3610 and BoNT-F LC inh 4.4.
COc1ccc(C2C3=C(N=C4SCC(=O)N42)c2ccccc2CC3)cc1OC (stereo not drawn) was read as Anthrax LF inh2 -0.7, BoNT-A LC inh2 -4.5, 3CLpro inhibitor 1.8, Autofluor counter 24021*, BoNT-F LC inh -7.3 and DUSP3 inh 21.1.
Screening CC(C)c1cccc(OCCN2CCCC2)c1 returned Anthrax LF inh2 -5.7, BoNT-A LC inh2 0.8, 3CLpro inhibitor -3.5, Autofluor counter 4102, BoNT-F LC inh 22.6 and DUSP3 inh 30.0.
O=C(CSc1ncn[nH]1)N(C1CCCCC1)C1CCCCC1 was read as Anthrax LF inh2 1.5, BoNT-A LC inh2 -1.2, 3CLpro inhibitor 2.0, Autofluor counter 20145*, BoNT-F LC inh -2.6 and DUSP3 inh 15.5.
`Cc1ccc(C(=O)C[n+]2cc(-c3ccc(C)cc3)n3c2CCCCC3)cc1` gave Anthrax LF inh2 -1.7, BoNT-A LC inh2 -7.0, 3CLpro inhibitor -4.9, Autofluor counter 22561*, BoNT-F LC inh -6.7 and DUSP3 inh 9.7.
`CC1(C)CC(=O)C2=C(C1)OC(N)=C(C#N)C2C#Cc1ccccc1` (stereo not drawn) gave Anthrax LF inh2 -1.5, BoNT-A LC inh2 0.9, 3CLpro inhibitor -0.5, Autofluor counter 2836, BoNT-F LC inh 5.6 and DUSP3 inh -8.0.
`COc1ccc(C(=O)Nc2ccc3oc(-c4cccc(F)c4)nc3c2)cc1OC` gave Anthrax LF inh2 -8.6, BoNT-A LC inh2 -0.2, Autofluor counter 4315, BoNT-F LC inh 4.3 and DUSP3 inh 37.7.
For Cc1ccc(-c2nn(-c3ccccc3)cc2CC(=S)N2CCOCC2)cc1 the results were Anthrax LF inh2 -3.9, BoNT-A LC inh2 1.0, 3CLpro inhibitor -4.3, Autofluor counter 3486, BoNT-F LC inh 15.4 and DUSP3 inh 10.8.
Screening COc1ccc(S(=O)(=O)Cc2ccccc2)cc1N returned Anthrax LF inh2 -0.4, BoNT-A LC inh2 -2.4, 3CLpro inhibitor 1.0, Autofluor counter 23710*, BoNT-F LC inh -4.7 and DUSP3 inh 29.5.
Screening Cc1ccc(-n2c(CSc3nc(C)cc(C)n3)nnc2SCC(=O)NCc2ccco2)cc1 returned Anthrax LF inh2 -0.7, BoNT-A LC inh2 inconclusive, 3CLpro inhibitor -2.3, Autofluor counter 22159*, BoNT-F LC inh 2.2 and DUSP3 inh 11.3.
`C/C(=N\NC(=O)c1nnn(-c2nonc2N)c1CSc1ccc(C)cc1)c1cccs1` gave Anthrax LF inh2 4.9, BoNT-A LC inh2 -0.4, Autofluor counter 2967 and BoNT-F LC inh -4.9.
`COc1cccc(-n2nnc3c(=O)n(Cc4ccc(Cl)cc4)cnc32)c1` gave Anthrax LF inh2 0.1, BoNT-A LC inh2 -1.1, 3CLpro inhibitor -0.2, Autofluor counter 21157*, BoNT-F LC inh -0.8 and DUSP3 inh 8.1.

Screening results deposited in PubChem by several laboratories.
